How the values were obtained:
Experiment in all cases: PBM binding z-score (relative to random genomic background probes); higher = stronger binding; sequences stand for … in GC…GCGATTGACAGCGTAGAATGAAGG
[1] = test system: PPARg:RXRa DBDmut IVT, anti-RXR (DBD mutation: RXRa K156A/R161A, NR concentration 270 nM, RXRa partner concentration 90 nM)
Summary of the method: (§1)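 On custom Agilent 4×180K arrays, double-stranded probes with 34-nt variable regions carried direct-repeat seeds, single-nucleotide variants, half-site ablations or random human genomic background. Ligand-free nuclear receptor dimers were applied for 1 h, and binding was read with antibodies against each partner (one per run). Binding z-scores come from regression-normalized fluorescence, with the random background probes as reference.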

[2] = test system: PPARg:RXRa IVT, anti-PPARg (NR concentration 270 nM, RXRa partner concentration 90 nM)
Summary of the method: as §1

[3] = test system: PPARg DBDmut:RXRa IVT, anti-PPARg (DBD mutation: PPARg1 K132A/R137A, NR concentration 270 nM, RXRa partner concentration 90 nM)
Summary of the method: as §1

[4] = test system: PPARg DBDmut IVT, anti-PPARg (DBD mutation: PPARg1 K132A/R137A, NR concentration 270 nM)
Summary of the method: as §1

[5] = test system: PPARg homodimer (NR concentration 180 nM)
Summary of the method: as §1

[6] = test system: PXR:RXRa (NR concentration 270 nM, RXRa partner concentration 90 nM)
Summary of the method: as §1

[7] = test system: PXR homodimer (NR concentration 270 nM)
Summary of the method: as §1

[8] = test system: RARa:RXR (NR concentration 270 nM, RXRa partner concentration 90 nM)
Summary of the method: as §1

[9] = test system: RARa homodimer (NR concentration 270 nM)
Summary of the method: as §1

[10] = test system: RARb:RXRa (NR concentration 270 nM, RXRa partner concentration 90 nM)
Summary of the method: as §1

Row | Sequence | PBM binding z-score [1] | PBM binding z-score [2] | PBM binding z-score [3] | PBM binding z-score [4] | PBM binding z-score [5] | PBM binding z-score [6] | PBM binding z-score [7] | PBM binding z-score [8] | PBM binding z-score [9] | PBM binding z-score [10]
1 | GCACACAGGTGAAACGCAGGTAACTCAGGGTGGC | 1.25 | 1.35 | -0.286 | -0.23 | -0.0515 | -0.134 | -0.747 | 0.575 | -0.648 | 0.803
2 | TAACCTAGGTCATTCAGGGGCCAGTATAGAAAGC | 3.77 | 4.77 | 0.824 | 0.744 | 2.96 | 3.09 | 0.651 | 4.06 | 0.531 | 4.33
3 | TAGCCTAGGTTAGATCGGGCCAGTATACGCTATA | -0.639 | 0.069 | -0.497 | -0.751 | -0.958 | -0.294 | -0.619 | 0.00533 | -0.589 | 0.0949
4 | TCTATTTGGTCACGGAGGTCACACACGACGGGTA | 2.53 | 4.35 | 4.5 | 3.22 | 3.91 | 4.86 | 2.58 | 4.88 | 2.06 | 4.21
5 | CCTATTAGGTGACCATAAGGGCAACCGAAGCTCG | 5.2 | 4.27 | 0.935 | -0.392 | 0.93 | 0.636 | 0.326 | 1.19 | 0.485 | 1.87
6 | TCGAGTAGGTTAGTCGCGGCATTCAGCCAACATA | 1.72 | 0.971 | -0.971 | -1.42 | -0.911 | -0.398 | -0.771 | -0.208 | -0.937 | -0.138
7 | CCAGACCGGTGAGAAGGTAACTCAGCCTCGATTA | -0.324 | -0.727 | -1.57 | -1.1 | 0.768 | -0.393 | -0.18 | -0.155 | 0.901 | -0.00175
8 | CGTCCAAGGCCAGCAGGTCAGTGAAAGCGACGTG | 0.153 | -0.0441 | -0.768 | -0.983 | 0.0229 | 0.29 | -0.389 | 0.692 | -1.23 | 2.36
9 | AATACAGGGTCATCGTAGGCGAGAGTACGCACAG | 2.84 | 4.14 | 3.29 | 1.01 | 2.21 | 4.29 | 1.03 | 5.1 | 1.25 | 4.37
10 | CAGCCTAGGTCAGGGCCACTATAGGAGGAACGTT | 1.2 | 1.84 | -0.722 | -1.19 | 0.834 | 0.356 | -0.684 | 0.936 | -0.384 | 3.44
11 | CTCGAAAGTTCGGTTGAGGTGAGTATACGGATAA | -0.462 | 0.288 | -0.142 | 0.0612 | 0.083 | 1.14 | 0.236 | 1.8 | -0.11 | 1.55
12 | ATATGTAGGTTAAGGGTGATTCAGGTTGGTTCGC | 7.67 | 6.98 | 1.59 | 1.38 | 3.75 | 1.63 | 1.19 | 1.72 | 1.64 | 1.54
13 | AGTCAAAGTTCACTAGGTACCGTAAGATTCAGCT | 1.61 | 3.48 | 1.07 | 0.221 | 2.63 | 4.09 | 3.98 | 2.9 | 1.09 | 4.74
14 | CCGAGTGGGGCAAGGTTACCATAACGCACAGCCA | 1.75 | 3.14 | -0.586 | -0.492 | 0.921 | 0.439 | 0.123 | 1.16 | -0.144 | 1.4
15 | TCTAGGAGGCCAGAGGGTCACTCAAGAGGTACGG | 1.84 | 1.03 | -0.0331 | -0.364 | 0.662 | 1.42 | -0.35 | 2.08 | -0.215 | 2.58
16 | GCTTACGGGTCAAAGGTTATAGCCTGAATAGAAT | 4.87 | 6.32 | 0.778 | 1.43 | 7.84 | 6.26 | 0.103 | 8.66 | -0.0748 | 4.65
17 | CGTCCAAGGTCAGAGAGGTCAGTGGATGCCGAGT | 2.81 | 3.74 | 0.146 | 0.0263 | 3.71 | 6.17 | 11.7 | 5.33 | 0.8 | 5.38
18 | TCTCGGAGGATACGAAGGTCAGAGCTTTCCAGAG | 1.14 | 0.245 | -1.41 | -1.19 | 0.218 | 1.09 | -0.447 | 1.64 | -0.378 | 2.33
19 | TGTCTAAGTTCAAAGGTAACGTAAGTATCCACAC | -0.293 | 1.97 | 0.709 | 1.14 | 1.56 | 5.3 | 3.65 | 4.93 | 0.919 | 3.93
20 | CCTACTGGGCCATCAGGTCATTGAGATCAACGTT | 4.42 | 4.78 | 0.317 | 0.581 | 1.13 | 2.08 | 2.14 | 2.31 | -0.158 | 2.22
21 | ACTAGTTGGTCAGCTGAGGTCACAGACAATTCGG | 1.59 | 2.68 | 0.63 | 0.453 | 2.49 | 5.14 | 1.43 | 4.65 | 0.482 | 3.48
22 | ACACACAGGTGATGAAGGTAACTCAGGCTATCAT | 0.704 | 1.02 | 0.73 | 0.679 | 0.0611 | -0.0363 | 0.251 | 0.28 | 0.957 | 0.355
23 | TCATATAGGTAAAGGTGGAAGTCGAACGATATGA | 3.45 | 2.86 | 1.27 | 1.48 | 0.634 | 0.357 | 0.267 | 0.637 | 0.638 | 0.387

— the supplement of paper PMC6555819
